{"source": "PubChem BioAssay (NCI)", "note": "About 83,000 compounds went through this panel and 20% of them were active in at least one assay; those are over-represented in the sample as a whole.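 Single-dose data. Exposure time 48 hours. Values below 10 considered active.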 Unmarked numbers belong to inactive results. The source made the active and inactive calls."}
{"system": "SF-539 CNS", "assay": "NCI-60 one-dose screen, 48 h (100 = growth as untreated, 0 = no growth, -100 = all killed)", "conditions": "10 µM unless noted"}
{"molecule": "CCCCNC(=O)Oc1ccc(/C(=C(/C)Cc2ccc(OC)cc2)c2ccc(OCCN(CC)CC)cc2)cc1", "growth": "77.8%"}
{"molecule": "Cc1nc2sc(C(=O)Nc3cccc(Br)c3)c(N)c2cc1C(O)c1ccccc1", "note": "(stereo not given)", "growth": "6.22% (active)"}
{"molecule": "CCn1cc(C(=O)O)c(=O)c2cc(F)c(N3CCN(CC(=O)Nc4ccc(S(=O)(=O)Nc5nccc(C)n5)cc4)C(C)C3)c(F)c21", "note": "(stereo not given)", "growth": "99.2%"}
{"molecule": "C#CCOc1ccc2ncnc(Nc3ccc(NC(=O)C=C)cc3)c2c1", "growth": "-10.4% (active)"}
{"molecule": "Nc1ncnc2c1C(c1ccc(Br)cc1)c1sc3c(F)cccc3c1O2", "note": "(stereo not given)", "growth": "102%"}
{"molecule": "N#Cc1nc(-c2ccc(Cl)cc2)oc1S(=O)(=O)N1CCN(c2ccc(F)cc2)CC1", "growth": "98.3%"}
{"molecule": "CCn1c(SCC(=O)N/N=C(\\C)c2ccc(Cl)cc2)nc2c1c(=O)n(C)c(=O)n2C", "growth": "96.3%"}
{"molecule": "Cc1ccc(C2=Nc3c(N)ncnc3NC(c3cccc(Nc4ccnc5cc(C(F)(F)F)ccc45)c3)C2)cc1", "note": "(stereo not given)", "growth": "56.1%"}
{"molecule": "CCCCCCCCCCCCCCCCCCOc1ccccc1CC(=O)OCC[N+](C)(C)C", "growth": "21.3%"}
{"molecule": "CC(C)C1=NOC(=O)C1=Cc1cn(-c2ccccc2)nc1-c1ccc(F)cc1", "growth": "89.6%"}
{"molecule": "O=C(NNC(=O)c1ccc(NC(=O)c2ccccn2)cc1)Nc1ccc([N+](=O)[O-])cc1", "growth": "60.9%"}
{"molecule": "CSc1nc2ccccc2cc1/C=C1/C=C(c2ccccc2)NC1=O", "growth": "96.4%"}
{"molecule": "CC(C)c1ccc(-n2c(=S)[nH]c3sc4cc(O)ccc4c3c2=O)cc1", "growth": "93.6%"}
{"molecule": "C=C1C(=O)O[C@H]2[C@H]1CC/C(COC(=O)c1cc3ccccc3s1)=C\\CC[C@@]1(C)O[C@@H]21", "growth": "-88.4% (active)"}
{"molecule": "COc1ccc(OC)c(/C=N/Nc2ncnc3c2c(C)nn3C)c1", "growth": "105%"}
{"molecule": "NC(=O)c1ccc(-c2c3ccccc3cc3c2ccc2ccccc23)cc1", "growth": "34.5%"}
{"molecule": "NNc1nc(-c2cccnc2)nc2c1sc(=S)n2-c1ccccc1", "growth": "95.6%"}
{"molecule": "CN(C)CC(C)(C)C(=O)/C=C/c1ccccc1", "growth": "-77.2% [25 µM] (active)"}
{"molecule": "Cc1ccc(Nc2cc(N)nc(N)n2)cc1Cl", "growth": "96.7%"}
{"molecule": "COc1ccc(CNc2c3ccccc3nc3ccccc23)cc1", "growth": "27.5%"}
{"molecule": "CN(c1cc2ncc(=O)[nH]c2cc1NC(N)=NCc1ccc(Cl)cc1)C1CCCCC1", "growth": "66.4%"}
{"molecule": "Cc1cccc(CNc2c3ccccc3nc3ccccc23)c1", "growth": "11.7%"}
{"molecule": "Fc1cc2c(cc1Cl)N(c1ncnc3ccc(-c4ccc5n[nH]nc5c4)cc13)CC2", "growth": "78.9%"}
{"molecule": "CC(C)c1ccc(Cc2cnc(NC(=O)c3cc(Br)cs3)s2)cc1", "growth": "4.75% (active)"}
{"molecule": "O=C1Nc2ccc(C(=O)O)cc2/C1=N/c1nnc(Sc2ccccc2)s1", "growth": "96.8%"}
{"molecule": "O=C(Nc1nc2ccc(C(=O)N3CCN(/C=C/c4ccccc4)CC3)cc2s1)c1ccc(NCCc2ccccc2)c([N+](=O)[O-])c1", "growth": "71.7%"}
{"molecule": "O=C(c1ccncc1)N1N=C(c2ccc(Cl)cc2)C[C@H]1c1cn(-c2ccccc2)nc1-c1ccccc1", "growth": "81.2%"}
{"molecule": "CCc1ccc(CCCC(=O)O)cc1", "growth": "103%"}
{"molecule": "CSc1nc2ccccc2cc1/C=[N+](\\[O-])c1ccccc1", "growth": "19.7%"}
{"molecule": "NC(=O)CSc1oc(-c2ccccc2)nc1S(=O)(=O)c1ccc(Br)cc1", "growth": "45.7%"}
{"molecule": "N#CC1=C(N)Oc2c(c(=O)[nH]c3ccc(Cl)cc23)C12C(=O)c1ccccc1C2=O", "growth": "92.3%"}
{"molecule": "CC/C(=C(/c1ccc(Cl)cc1)c1ccc(OCCN2CCCCC2)cc1)c1ccc(OC)cc1", "growth": "65.5%"}
{"molecule": "NC(Cc1ccc(O)c([N+](=O)[O-])c1)C(=O)O", "note": "(stereo not given)", "growth": "100%"}
{"molecule": "Nc1c(C(=O)Nc2ccncc2)sc2nc3c(cc12)C(O)CCC3", "note": "(stereo not given)", "growth": "96.2%"}
{"molecule": "COc1ccc(NC2=C(I)C(=O)c3ncccc3C2=O)cc1", "growth": "-30% (active)"}
{"molecule": "CCOc1ccc(NC(=O)CSc2oc(-c3ccccc3)nc2S(=O)(=O)c2ccc(C)cc2)cc1", "growth": "17.8%"}
{"molecule": "O=S(=O)(Nc1cc(F)cc(Cl)c1)c1ccc(-c2cnc(C3CC3)o2)cc1", "growth": "5.3% (active)"}
{"molecule": "CC1(C)COB(OCC(C)(C)COB2OCC(C)(C)CO2)OC1", "growth": "98.3%"}
{"molecule": "O=C(Nc1ccccc1O)c1ccc(CNC(=O)c2sccc2Nc2ccnc(C(F)(F)F)c2)cc1", "growth": "48.9%"}
{"molecule": "CCC(C)N(CCNc1cc(OC)cc2cccnc12)CC(C)C", "note": "(stereo not given)", "growth": "115%"}
{"system": "UACC-257 melanoma", "assay": "NCI-60 one-dose screen, 48 h (100 = growth as untreated, 0 = no growth, -100 = all killed)", "conditions": "10 µM unless noted"}
{"molecule": "CCCCNC(=O)Oc1ccc(/C(=C(/C)Cc2ccc(OC)cc2)c2ccc(OCCN(CC)CC)cc2)cc1", "growth": "90.7%"}
{"molecule": "Cc1nc2sc(C(=O)Nc3cccc(Br)c3)c(N)c2cc1C(O)c1ccccc1", "note": "(stereo not given)", "growth": "38.8%"}
{"molecule": "CCn1cc(C(=O)O)c(=O)c2cc(F)c(N3CCN(CC(=O)Nc4ccc(S(=O)(=O)Nc5nccc(C)n5)cc4)C(C)C3)c(F)c21", "note": "(stereo not given)", "growth": "114%"}
{"molecule": "C#CCOc1ccc2ncnc(Nc3ccc(NC(=O)C=C)cc3)c2c1", "growth": "-26.3% (active)"}
{"molecule": "Nc1ncnc2c1C(c1ccc(Br)cc1)c1sc3c(F)cccc3c1O2", "note": "(stereo not given)", "growth": "114%"}
{"molecule": "N#Cc1nc(-c2ccc(Cl)cc2)oc1S(=O)(=O)N1CCN(c2ccc(F)cc2)CC1", "growth": "94.5%"}
{"molecule": "CCn1c(SCC(=O)N/N=C(\\C)c2ccc(Cl)cc2)nc2c1c(=O)n(C)c(=O)n2C", "growth": "103%"}
{"molecule": "Cc1ccc(C2=Nc3c(N)ncnc3NC(c3cccc(Nc4ccnc5cc(C(F)(F)F)ccc45)c3)C2)cc1", "note": "(stereo not given)", "growth": "51.7%"}
{"molecule": "CCCCCCCCCCCCCCCCCCOc1ccccc1CC(=O)OCC[N+](C)(C)C", "growth": "22.3%"}
{"molecule": "CC(C)C1=NOC(=O)C1=Cc1cn(-c2ccccc2)nc1-c1ccc(F)cc1", "growth": "91%"}
{"molecule": "O=C(NNC(=O)c1ccc(NC(=O)c2ccccn2)cc1)Nc1ccc([N+](=O)[O-])cc1", "growth": "106%"}
{"molecule": "CSc1nc2ccccc2cc1/C=C1/C=C(c2ccccc2)NC1=O", "growth": "86.8%"}
{"molecule": "CC(C)c1ccc(-n2c(=S)[nH]c3sc4cc(O)ccc4c3c2=O)cc1", "growth": "111%"}
{"molecule": "C=C1C(=O)O[C@H]2[C@H]1CC/C(COC(=O)c1cc3ccccc3s1)=C\\CC[C@@]1(C)O[C@@H]21", "growth": "-63.3% (active)"}
{"molecule": "COc1ccc(OC)c(/C=N/Nc2ncnc3c2c(C)nn3C)c1", "growth": "112%"}
{"molecule": "NC(=O)c1ccc(-c2c3ccccc3cc3c2ccc2ccccc23)cc1", "growth": "52.4%"}
{"molecule": "NNc1nc(-c2cccnc2)nc2c1sc(=S)n2-c1ccccc1", "growth": "92.3%"}
{"molecule": "CN(C)CC(C)(C)C(=O)/C=C/c1ccccc1", "growth": "-43.5% [25 µM] (active)"}
{"molecule": "Cc1ccc(Nc2cc(N)nc(N)n2)cc1Cl", "growth": "93.6%"}
{"molecule": "COc1ccc(CNc2c3ccccc3nc3ccccc23)cc1", "growth": "52.3%"}
{"molecule": "CN(c1cc2ncc(=O)[nH]c2cc1NC(N)=NCc1ccc(Cl)cc1)C1CCCCC1", "growth": "106%"}
{"molecule": "Cc1cccc(CNc2c3ccccc3nc3ccccc23)c1", "growth": "36.2%"}
{"molecule": "Fc1cc2c(cc1Cl)N(c1ncnc3ccc(-c4ccc5n[nH]nc5c4)cc13)CC2", "growth": "96%"}
{"molecule": "CC(C)c1ccc(Cc2cnc(NC(=O)c3cc(Br)cs3)s2)cc1", "growth": "53.4%"}
{"molecule": "O=C1Nc2ccc(C(=O)O)cc2/C1=N/c1nnc(Sc2ccccc2)s1", "growth": "107%"}
{"molecule": "O=C(Nc1nc2ccc(C(=O)N3CCN(/C=C/c4ccccc4)CC3)cc2s1)c1ccc(NCCc2ccccc2)c([N+](=O)[O-])c1", "growth": "37.3%"}
{"molecule": "O=C(c1ccncc1)N1N=C(c2ccc(Cl)cc2)C[C@H]1c1cn(-c2ccccc2)nc1-c1ccccc1", "growth": "89.6%"}
{"molecule": "CCc1ccc(CCCC(=O)O)cc1", "growth": "106%"}
{"molecule": "CSc1nc2ccccc2cc1/C=[N+](\\[O-])c1ccccc1", "growth": "90%"}
{"molecule": "NC(=O)CSc1oc(-c2ccccc2)nc1S(=O)(=O)c1ccc(Br)cc1", "growth": "84.7%"}
{"molecule": "N#CC1=C(N)Oc2c(c(=O)[nH]c3ccc(Cl)cc23)C12C(=O)c1ccccc1C2=O", "growth": "101%"}
{"molecule": "CC/C(=C(/c1ccc(Cl)cc1)c1ccc(OCCN2CCCCC2)cc1)c1ccc(OC)cc1", "growth": "54.2%"}
{"molecule": "NC(Cc1ccc(O)c([N+](=O)[O-])c1)C(=O)O", "note": "(stereo not given)", "growth": "99.8%"}
{"molecule": "Nc1c(C(=O)Nc2ccncc2)sc2nc3c(cc12)C(O)CCC3", "note": "(stereo not given)", "growth": "96.3%"}
{"molecule": "COc1ccc(NC2=C(I)C(=O)c3ncccc3C2=O)cc1", "growth": "15.9%"}
{"molecule": "CCOc1ccc(NC(=O)CSc2oc(-c3ccccc3)nc2S(=O)(=O)c2ccc(C)cc2)cc1", "growth": "72%"}
{"molecule": "O=S(=O)(Nc1cc(F)cc(Cl)c1)c1ccc(-c2cnc(C3CC3)o2)cc1", "growth": "62.9%"}
{"molecule": "CC1(C)COB(OCC(C)(C)COB2OCC(C)(C)CO2)OC1", "growth": "98.6%"}
{"molecule": "O=C(Nc1ccccc1O)c1ccc(CNC(=O)c2sccc2Nc2ccnc(C(F)(F)F)c2)cc1", "growth": "46.5%"}
{"molecule": "CCC(C)N(CCNc1cc(OC)cc2cccnc12)CC(C)C", "note": "(stereo not given)", "growth": "99.8%"}
